A short description of assay [1]: qHTS assay for measurement of the activity of small molecule inhibitors on Zika virus induced Caspase-3 activity in human iPSC derived neural progenitor cells (hNPCs) (AID 1224857). Further: % of control where 0% means no effect; nearly all actives have a fitted effect of over 65% in size. The procedure, abridged:
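Percent inhibition of virus-induced caspase-3/7 luminescence (Caspase-Glo), scaled between uninfected cells and Zika-infected cells. hNPCs received compound 1 hr before ZIKV at 2 FFU/cell, with 6 hours infection at 37 C.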
In general terms: In qHTS, concentration-response curves come from the screen itself.

The nature of assay [2]: qHTS assay for measurement of the activity of small molecule inhibitors on Zika virus induced Caspase-3 activity in human astrocytoma cells (AID 1224859).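 Further: plate controls were ZIKV-infected untreated cells for no effect and uninfected cells for full effect.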 In outline: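 Luminescent caspase-3/7 read-out (30 min reagent, room temperature) in human SNB-19 cells infected 6 h with ZIKV (2 FFU/cell) after 1 h compound pre-incubation; Data were normalised to uninfected and infected wells.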

Assay [3] can be described thus: qHTS assay for small molecule agonists of the antioxidant response element (ARE) signaling pathway measured by Nrf2-dependant transcriptional activity (AID 720636; active means well fitted curve in the direction sought with a large enough effect in the repeat runs; an effect the other way counts as inactive or inconclusive;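 further: HepG2 cells with an ARE-driven luciferase reporter; % of control where 0% means no effect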). The procedure, abridged: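 First, ARE-luc HepG2 cells attached for 6 hr at 37 C in 1% dialyzed FBS medium. Next, compound or DMSO was added and incubated 16 hr. Finally, ONE-Glo reagent was added and luminescence measured after 30 min.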

A short description of assay [4]: qHTS assay for small molecule antagonists of the retinoid-related orphan receptor gamma (ROR-gamma) signaling pathway - cell viability counter screen (AID 720652; active means well fitted curve in the direction sought with a large enough effect in the repeat runs; an effect the other way counts as inactive or inconclusive;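 further: series mostly up to about 92 µM; compound exposure lasted 16 hr before ATP read; on the % scale 0 is the no-effect control and ±100 the full control effect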). In outline: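 Luminescence from CellTiter-Glo after 30 min at room temperature reported cellular ATP as the cytotoxicity measure. Cells were the CHO reporter line with doxycycline-induced ROR-gamma expression, exposed to compound for 16 hr at 37 C.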

A short description of assay [5]: qHTS assay for small molecule agonists of the antioxidant response element (ARE) signaling pathway measured by Nrf2-dependant transcriptional activity - cell viability counter screen (AID 720653; active means well fitted curve in the direction sought with a large enough effect in the repeat runs; an effect the other way counts as inactive or inconclusive; further: on the % scale 0 is the no-effect control and ±100 the full control effect). Conditions: ARE-bla HepG2 viability, CellTiter-Glo ATP luminescence, 16 h; max response: stronger effect = lower value. The procedure, abridged:
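ARE-bla HepG2 cells treated with compounds for 16 h at 37C; this counter screen measures viability as intracellular ATP by CellTiter-Glo luminescence after 30 min at room temperature.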

Assay [6] can be described thus: qHTS Assay for Identifying Gametocytocidal Compounds (AID 743244).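 Further: on the % scale 0 is the no-effect control and ±100 the full control effect; actives lower the fluorescent signal which means gametocytes are killed.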 Conditions: P. falciparum 3D7 stage III-V gametocytes, alamarBlue, 72 h; max response: stronger effect = lower value. In outline:
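Viability read-out was resazurin reduction (alamarBlue, 24 h) measured at Ex 525/Em 598 nm. Beforehand, late-stage (III-V) 3D7 P. falciparum gametocytes at 20,000 cells/well were incubated with compound 72 h at 37C under 5% CO2.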

A short description of assay [7]: qHTS assay for cell viability of HEK293 cells (AID 743288). Further: on the % scale 0 is the no-effect control and ±100 the full control effect; nearly all actives have a fitted effect of over 50% in size. Conditions: ATP luminescence (CellTiter-Glo), 18 h, stronger effect = lower value. In outline:
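Parental HEK293 cells were seeded at 2,000 cells/well, rested at least 5 h at 37 C, then exposed to compounds in DMSO for 18 h at 37 C. Viability was read as ATP-dependent luciferase luminescence after 30 min at room temperature.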

Assay [8] is described as follows: qHTS assay for cell viability of the p53RE-bla HCT-116 cell line (AID 743292). Further: on the % scale 0 is the no-effect control and ±100 the full control effect; nearly all actives have a fitted effect of over 55% in size. The procedure, abridged: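 Quantitative high-throughput format: compounds in DMSO were pinned onto p53RE-bla HCT-116 cells (4,000/well) and incubated 16 h at 37 C. Total intracellular ATP, read by CellTiter-Glo luminescence, reflects viable cell number.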
A short description of assay [9]: P-glycoprotein substrates identified in KB-8-5-11 adenocarcinoma cell line, qHTS therapeutic library screen (AID 1346987). Further: nearly all actives have a fitted effect of over 65% in size. Further: potency means the concentration at half of the fitted maximal effect. In outline:
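Steps: plate 500 KB-8-5-11 cells/well in DMEM + 10% FCS (colchicine removed); pin compounds in dose-response; incubate 72 h, 37 degree C, 5% CO2; add CellTiter-Glo, 5 min; read luminescence.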

Assay [10] deals with T1, Hexokinase-4 (Homo sapiens) + Glucokinase regulatory protein (Homo sapiens) (UniProt P35557+Q14397). The assay can be described thus: qHTS assay for inhibitors of recombinant human GCK-GKRP interaction: Diaphorase-coupled assay (AID 743205). In outline:
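GST-GCK (10 nM) with FLAG-GKRP (10 nM), 5 mM glucose and 0.4 mM ATP in pH 7.6 Hepes; compounds preincubated 20 min with substrate. G6PDH/diaphorase coupling converts resazurin to resorufin, read kinetically (ex 525/em 590 nm) for 30 min.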

The target of assay [11] is T1, Hexokinase-4 (Homo sapiens) + Glucokinase regulatory protein (Homo sapiens). Kind of assay: qHTS assay for inhibitors of recombinant human GCK-GKRP interaction: ADP-Glo assay (AID 743206).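 Further: plate controls were DMSO plus enzyme for no effect and no enzyme for full effect.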 The procedure, abridged: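 GST-GCK and FLAG-GKRP (15 nM each in the dispensed mix, with 2 uM S6P) react with 0.4 mM ATP and 5 mM glucose (final) in Hepes pH 7.6 for 60 min at room temperature. ADP is measured by ADP-Glo luminescence.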

The target is the same in assay [12]. Kind of assay: qHTS assay for inhibitors of recombinant human GCK-GKRP interaction: HTRF assay (AID 743207).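 Further: 0% = DMSO with GCK present and -100% = DMSO wells lacking GCK.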 In outline: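 GST-GCK and FLAG-GKRP (5 nM each) were combined with 2 uM S6P in pH 7.1 Hepes/MgCl2/KCl/DTT buffer, then compound and anti-FLAG XL665/anti-GST K antibodies were added. After 60 min at room temperature, HTRF 665/615 nm emission was read.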

For assay [13], the target named is Atrial natriuretic peptide receptor 1 (Homo sapiens) (UniProt P16066). Kind of assay: Natriuretic polypeptide receptor (hNpr1) antagonism - Pilot screen (AID 1347049; calls by dose curve;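 further: agonist-evoked cGMP luminescence read 20 min after hNppA addition; series mostly up to about 58 µM; on the % scale 0 is the no-effect control and ±100 the full control effect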). In outline: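 HEK293 cells expressing hNpr1 and GloSensor cGMP luciferase, 1500/well, loaded with 2% GloSensor reagent 2 h, compound 30 min at room temperature; luminescence read before and 20 min after 0.1 nM hNppA stimulation.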
Chain of Atrial natriuretic peptide receptor 1 (Homo sapiens) (P16066 whole entry, looked up): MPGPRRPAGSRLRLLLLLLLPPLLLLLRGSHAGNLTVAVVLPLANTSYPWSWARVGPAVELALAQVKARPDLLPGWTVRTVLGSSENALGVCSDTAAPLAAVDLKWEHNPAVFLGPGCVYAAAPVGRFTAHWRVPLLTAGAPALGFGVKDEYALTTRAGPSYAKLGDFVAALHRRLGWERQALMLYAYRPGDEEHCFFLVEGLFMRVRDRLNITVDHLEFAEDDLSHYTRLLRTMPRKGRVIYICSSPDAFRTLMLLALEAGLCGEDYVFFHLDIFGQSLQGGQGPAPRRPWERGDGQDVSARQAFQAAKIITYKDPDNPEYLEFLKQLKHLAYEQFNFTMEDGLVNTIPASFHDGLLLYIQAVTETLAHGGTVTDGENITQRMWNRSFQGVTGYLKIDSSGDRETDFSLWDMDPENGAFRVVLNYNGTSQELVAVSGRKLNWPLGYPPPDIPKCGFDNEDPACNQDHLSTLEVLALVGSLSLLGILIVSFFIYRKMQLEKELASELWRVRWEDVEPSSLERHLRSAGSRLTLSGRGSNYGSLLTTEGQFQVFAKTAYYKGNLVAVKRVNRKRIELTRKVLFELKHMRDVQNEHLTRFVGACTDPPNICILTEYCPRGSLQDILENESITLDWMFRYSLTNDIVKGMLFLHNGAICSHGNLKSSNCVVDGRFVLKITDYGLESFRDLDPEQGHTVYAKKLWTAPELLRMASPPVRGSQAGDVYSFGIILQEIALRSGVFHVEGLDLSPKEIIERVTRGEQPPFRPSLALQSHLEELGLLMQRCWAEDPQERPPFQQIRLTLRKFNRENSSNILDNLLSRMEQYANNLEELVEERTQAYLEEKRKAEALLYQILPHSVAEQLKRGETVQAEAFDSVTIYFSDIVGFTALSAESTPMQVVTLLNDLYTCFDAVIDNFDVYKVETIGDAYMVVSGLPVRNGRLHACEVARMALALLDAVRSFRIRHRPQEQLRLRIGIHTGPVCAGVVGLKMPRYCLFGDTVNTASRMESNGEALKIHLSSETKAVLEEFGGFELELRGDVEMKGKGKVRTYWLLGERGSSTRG

Structures are written as SMILES. Where “and” joins values, the source holds several entries; their conditions need not be identical. Equal values may be shown once. Unmarked numbers belong to inactive results. Inconclusive results are not listed. Calls of active or inactive are those of the source. Unless noted, the call rests on the fitted dose curve; in most records, active means well fitted curve in the direction sought with a large enough effect; inconclusive means small, poorly fitted or top-dose-only effect, or another doubt; inactive means no such curve, though single readings can be large; an effect the other way counts as inactive or inconclusive.

T1 sequence (P35557 whole entry, looked up): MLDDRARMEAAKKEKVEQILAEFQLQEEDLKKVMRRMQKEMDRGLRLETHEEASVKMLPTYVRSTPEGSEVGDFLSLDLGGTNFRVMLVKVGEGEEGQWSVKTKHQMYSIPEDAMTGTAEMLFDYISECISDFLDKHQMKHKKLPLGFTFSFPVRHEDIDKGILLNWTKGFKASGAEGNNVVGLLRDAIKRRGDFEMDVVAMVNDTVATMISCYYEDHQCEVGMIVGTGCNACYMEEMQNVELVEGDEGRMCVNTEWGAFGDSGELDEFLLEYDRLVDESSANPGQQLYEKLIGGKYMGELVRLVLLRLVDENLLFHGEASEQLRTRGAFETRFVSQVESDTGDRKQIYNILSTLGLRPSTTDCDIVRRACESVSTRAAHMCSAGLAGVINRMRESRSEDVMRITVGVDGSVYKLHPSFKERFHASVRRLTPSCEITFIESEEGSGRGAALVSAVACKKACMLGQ
T1 sequence (Q14397 whole entry, looked up): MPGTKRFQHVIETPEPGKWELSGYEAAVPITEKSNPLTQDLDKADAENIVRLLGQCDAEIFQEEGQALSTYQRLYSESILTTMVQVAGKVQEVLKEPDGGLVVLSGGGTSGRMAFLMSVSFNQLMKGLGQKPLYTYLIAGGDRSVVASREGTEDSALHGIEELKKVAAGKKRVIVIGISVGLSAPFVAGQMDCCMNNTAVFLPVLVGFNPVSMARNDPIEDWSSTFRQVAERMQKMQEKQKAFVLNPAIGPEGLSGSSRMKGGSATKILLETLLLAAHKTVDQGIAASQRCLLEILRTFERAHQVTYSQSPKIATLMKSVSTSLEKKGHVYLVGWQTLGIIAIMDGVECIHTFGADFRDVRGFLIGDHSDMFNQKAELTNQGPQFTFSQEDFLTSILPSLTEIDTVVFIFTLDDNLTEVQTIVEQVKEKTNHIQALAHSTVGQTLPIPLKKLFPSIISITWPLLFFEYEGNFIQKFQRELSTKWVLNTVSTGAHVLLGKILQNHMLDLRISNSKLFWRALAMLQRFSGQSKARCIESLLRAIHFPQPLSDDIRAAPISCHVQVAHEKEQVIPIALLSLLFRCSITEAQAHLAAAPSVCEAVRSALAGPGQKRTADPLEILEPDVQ

For `COC(=O)C1=C(C)NC(C)=C(C(=O)OCCc2ccc(N3CCN(C(c4ccccc4)c4ccccc4)CC3)cc2)C1c1cccc([N+](=O)[O-])c1` (stereo not drawn), the Potency entry in assay [1] is “inactive”. Further, the molecule was classed as inactive in assay [2].

For `NS(=O)(=O)c1cc(C(=O)NN2C[C@H]3[C@H]4CCC(C4)[C@H]3C2)ccc1Cl`, the Potency result in assay [1] was “inactive”. The molecule was called inactive in assay [2].

As for `Brc1ccccc1-c1ccccc1`, the result in [3], in assay [4] and in assay [2] was inactive. In addition, the values for the max response in assay [5], in [6] and in assay [7] were 3.59%, -19.3% and -7.8%, respectively. The Potency result in assay [8], in assay [1] and in assay [9] was “inactive” each time.

As for `O=C1NC2CCCCN2C12CCN(CCCN1c3ccccc3CCc3ccc(Cl)cc31)CC2` (stereo not drawn), the Potency result in assay [1] was “inactive”. Besides, the outcome in assay [2] was inactive. The Potency in [9] is 16.4 µM (active).

`O=C(Nc1ccc(Cl)cc1)Nc1ccc(Cl)c(C(F)(F)F)c1`: the Potency result in assay [1] is “inactive”. Besides, in assay [2], the outcome was inactive. Also, in [9], the Potency is 20.6 µM (active).

`Cc1cc(C(C)(C)C)c(O)c(C(C)(C)C)c1`: the molecule was classed as inactive in assay [3], in assay [4] and in [2]. The max response is -5.59% and 4.89% in assay [5]; -17.9% in assay [6]; -0.0848% and 0.626% in [7]. The Potency entry in assay [8], in assay [1] and in assay [9] was “inactive” in each case.

As for `O=C1NC(c2cccc([N+](=O)[O-])c2)=CCN1c1ccccc1O`, the result in assay [10], in [11], in [12] and in assay [2] was inactive. In assay [6], the max response was 21.2%. Besides, the Potency result in assay [1], in assay [9] and in assay [13] was “inactive” throughout.

Regarding `Brc1ccc([C@H]2CN3CCSC3=N2)cc1`, the outcome in assay [10], in [11], in [12] and in [2] was inactive. The max response in [6] was 13.2%. Further, the Potency result in assay [1], in [9] and in [13] was “inactive” throughout.

For `COC(=O)C1=CO[C@@H](O)[C@@H]2C(CO)=CC[C@H]12`, the result in assay [10], in assay [11], in assay [12] and in assay [2] was inactive. The max response in [6] is 18%. Besides, the Potency result in assay [1], in assay [9] and in assay [13] was “inactive” in each case.

Take `CC(C(O)c1ccccc1)N(C)CCOC(c1ccccc1)c1ccccc1` (stereo not drawn): the Potency result in [1] is “inactive”. Further, the molecule was called inactive in [2]. The Potency in [9] was 14.6 µM (active).

As to `O=C1NCCN1CCN1CCC(c2cn(-c3ccc(F)cc3)c3ccc(Cl)cc23)CC1`, the Potency result in [1] is “inactive”. Further, the molecule was classed as inactive in [2]. The Potency in [9] is 18.4 µM (active) and 20.6 µM (active).

The record behind these values is PubChem BioAssay (NCATS).
